Source: PubChem BioAssay (several laboratories)
Shown are actives, neighbours in structure and some others; about 2.7% of the full set was active somewhere.
MITF TRPM1 inh: inhibitors of MITF-driven TRPM1 promoter in melanoma cells; SK-MEL-5 TRPM1 promoter luciferase, 24 h; inhibition, % at 12.5 µM; 0.83% of 330,000 active;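 active means mean inhibition across replicates of 60% or more, whatever share of single replicates reaches that level; inconclusive means some that reach 60%, reason not given; inactive means mean inhibition across replicates below 60%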
Shn3 3UTR inh: reduces Shn3 3'UTR luciferase signal in osteoblasts. inhibition, % at 12.5 µM. Clone20 osteoblast Shn3 3'UTR firefly luciferase, 24 h. 0.52% of 360,000 active. AID 588674;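 active means mean inhibition of at least 75% with every replicate also reaching 75%; inconclusive means mean inhibition at least 75% but some replicate below; inactive means mean inhibition below 75%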;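 further: 0% = median of neutral control wells and 100% = pilot-screen positive control compound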
HIF-2a block: HIF-2a inhibition; 786-0 RCC cells HIF-2a reporter, luciferase luminescence, overnight; inhibition, % at 18.8 µM; 0.72% of 360,000 active;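 active means inhibition of the luminescence signal of 40% or more relative to plate controls, in a single-dose primary screen at 18.75 µM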
Peg3 prom inh: Peg3 promoter activity inhibition. HeLa PEG-Prom luciferase reporter, luminescence, overnight. AID 588405. 1.7% of 360,000 active. inhibition, % at 20 µM;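 active means inhibition of at least 50% at 20 µM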
KKLEB tox: counter-screen for CF NF-kB inhibitors: cytotoxicity; KKLEB CF airway cells viability, ATPlite luminescence, overnight; hits give low values; cells stimulated with P. aeruginosa culture filtrate; 0.36% of 360,000 active; activity change (cytotoxicity), % at 5 µM;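 active means corrected activity change at or below -50% at 5 µM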
CF NFkB block: inhibitors of cystic fibrosis induced NF-kB. KKLEB NF-kB-GFP reporter, PAF-induced, GFP fluorescence overnight. inhibition, % at 5 µM. 0.86% of 360,000 active;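 active means at least 50% inhibition at 5 µM, scaled per plate between neutral and stimulator controls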;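 further: PAF is a Pseudomonas aeruginosa culture filtrate used as stimulus; plate controls were PAF-stimulated DMSO wells for no effect and unstimulated DMSO wells for full effect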
Starred values were filed as active, the others as inactive; ? = inconclusive; · = not tested or not shown; ! = not confirmed by another sample.

SMILES | MITF TRPM1 inh | Shn3 3UTR inh | HIF-2a block | Peg3 prom inh | KKLEB tox | CF NFkB block
Cc1ccc2c(C)nc(Nc3nc(CSc4nc5ccccc5[nH]4)cc(=O)[nH]3)nc2c1 | 80.0* | 73.7 | -28.3 | 108.6* | -58.2* | 98.8*
CCOC(=O)c1c(S(=O)(=O)NCC(=O)N2CCN(c3ccc(OC)cc3)CC2)c(C)n(C)c1C | 15.6 | -8.2 | 2.9 | -5.6 | -4.3 | 2.3
CC[C@]12c3[nH]c4cc(CCC(=O)N(C)C)ccc4c3CCN1C(=O)[C@@H](CC(=O)NCc1ccco1)C[C@@H]2C(=O)N1CCN(C(=O)C2CC2)CC1 | 3.4 | -4.7 | 6.8 | -15.7 | -16.9 | 2.3
CC(=O)Nc1nc2ccccc2n1CCOc1ccccc1 | 9.3 | -0.5 | 22.7 | 16.2 | -12.5 | -0.5
Cc1cccc(/C=C2\CCC(=C3SCCCS3)C2=O)c1 | 33.1 | 51.8 | 8.2 | 16.2 | -64.5* | -14.6
COc1ccc(OCCCn2cc(/C=C3/C(=N)N4C=C(C)SC4=NC3=O)c3ccccc32)cc1 | 3.3 | -52.0 | -86.7 | 51.5* | -42.5 | 34.9
N#Cc1nc(Nc2cccc(Cl)c2)c2ncn(C3CCCC3)c2n1 | -12.6 | -9.0 | -150.5 | -181.5 | -53.8* | 50.6*
CCN(CC(=O)NCc1ccc(Cl)cc1)C(=O)Cc1ccc(OC)cc1 | 5.3 | 11.5 | 15.1 | 7.2 | 4.1 | -14.7
Cc1c(NC(=O)c2ccc([N+](=O)[O-])o2)cccc1-c1nc2ncccc2o1 | 77.7* | 42.4 | 33.4 | 83.4* | -31.2 | 96.5*
COc1cccc(CNC(=O)COC(=O)CCCNC(=O)c2ccc(Cl)cc2)c1 | -6.1 | -3.8 | 0.0 | -12.9 | 9.3 | 4.7
COC(=O)c1ccc(COC(=O)C(NC(=O)Cc2ccccc2)C(C)C)cc1 (configuration not stated) | -5.3 | -4.9 | -4.6 | 14.6 | -9.0 | 15.3
CCN(Cc1ccccc1)C(=O)c1nn(-c2ccc(OC)cc2)c(=O)c2c1c1ccccc1n2C | 2.2 | 23.9 | 20.3 | 67.7* | -6.5 | 11.1
CCC(C)[C@H]1CNC(=S)N1CCc1cc(C(F)(F)F)cc(C(F)(F)F)c1 (some centres not stated) | 4.6 | 97.1* | 8.8 | -1.9 | -0.1 | 20.3
Cc1ccc(O)c(Nc2ncnc3ccc([N+](=O)[O-])cc23)c1 | 1.5 | 8.2 | 14.3 | -3.6 | 0.1 | 44.1
CC1=NN(c2nc3ccccc3[nH]2)C(=O)C1Cc1ccccc1 (configuration not stated) | · | 83.5 | -104.4 | -3.3 | -52.2* | 50.9*
CCC/C=C/c1ccc(CN2C(C(C)C)C(=O)N(Cc3cn(CCC4OCCCO4)nn3)CCS2(=O)=O)cc1 (configuration not stated) | · | 7.1 | -20.9 | 13.8 | 11.0 | -12.7
Cc1ncc(CO)c2cc(S(=O)(=O)c3ccc(F)cc3)c(=O)oc12 | -1.4 | -18.7 | 9.2 | -0.6 | -21.3 | 15.2
CC1CCCN(c2ncnc3c2cnn3-c2ccccc2)C1 (configuration not stated) | 40.7 | 25.2 | 17.6 | 2.0 | -54.5* | -34.1
COC1C=CC=C(C)C(=O)NC2=CC(=O)C(N)=C(CC(C)CC(OC)C(O)C(C)C=C(C)C1OC(N)=O)C2=O (configuration not stated) | 64.9* | 86.9* | -44.7 | 64.2* | 17.4 | 64.2*
COc1cc(-c2nc(C(=O)NCC3CCCO3)cc3c2[nH]c2ccccc23)cc(OC)c1OC (configuration not stated) | 10.9 | 40.3 | -77.5 | 56.6* | 3.2 | 9.9
COc1ccccc1N=C(C)C1=C(O)CC(c2ccccc2)CC1=O (configuration not stated) | 11.3 | 78.1 | 13.4 | 9.4 | -5.3 | 52.7*
Cc1c(C(=O)NC2CCS(=O)(=O)C2)oc2ccccc12 (configuration not stated) | 27.9 | 11.2 | -7.7 | -2.7 | 8.3 | 7.1
COc1cccc(Nc2nc(C(N)Cc3ccc(F)cc3)cs2)n1 (configuration not stated) | · | -7.0 | -8.8 | 113.9* | -28.2 | 36.9
N#Cc1ccc(OS(=O)(=O)c2ccc(-c3ccon3)s2)cc1 | -20.8 | 32.8 | -7.5 | 9.3 | 4.8 | -19.4
Cc1nn(C)c(C)c1NS(=O)(=O)c1c(C)n[nH]c1C | 0.6 | -9.6 | 12.8 | 12.6 | 7.2 | 0.0
